CYP2C9 inh = blockers of cytochrome P450 2C9 activity – biochemical, luminescence, ADME assay, primary screen; P11712; CYP2C9 Supersomes, luciferin-H conversion; inhibition, % at 5 µM; 96,000 compounds, 20% hits;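 active = blocking of liver enzyme CYP2C9 beyond about 50% at 5 µM, limit read from the data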
Pyk2 oligo antag = antagonists of Pyk2 self-association, primary screen, Q293 cells, FERM NanoBiT luminescence, HTS; Protein-tyrosine kinase 2-beta (Homo sapiens), Q14289; stronger effect = lower value; z-score (the deposit names both 25 µM and 10 µM); 99,000 compounds, 0.83% hits;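 active = Z-score of -3 or lower, scaled per plate to the spread of control and sample wells; inactive = z-score above -3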;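 also: negative z-score means lost luminescence so less FERM oligomerization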
Target sequence (Q14289 whole entry, looked up): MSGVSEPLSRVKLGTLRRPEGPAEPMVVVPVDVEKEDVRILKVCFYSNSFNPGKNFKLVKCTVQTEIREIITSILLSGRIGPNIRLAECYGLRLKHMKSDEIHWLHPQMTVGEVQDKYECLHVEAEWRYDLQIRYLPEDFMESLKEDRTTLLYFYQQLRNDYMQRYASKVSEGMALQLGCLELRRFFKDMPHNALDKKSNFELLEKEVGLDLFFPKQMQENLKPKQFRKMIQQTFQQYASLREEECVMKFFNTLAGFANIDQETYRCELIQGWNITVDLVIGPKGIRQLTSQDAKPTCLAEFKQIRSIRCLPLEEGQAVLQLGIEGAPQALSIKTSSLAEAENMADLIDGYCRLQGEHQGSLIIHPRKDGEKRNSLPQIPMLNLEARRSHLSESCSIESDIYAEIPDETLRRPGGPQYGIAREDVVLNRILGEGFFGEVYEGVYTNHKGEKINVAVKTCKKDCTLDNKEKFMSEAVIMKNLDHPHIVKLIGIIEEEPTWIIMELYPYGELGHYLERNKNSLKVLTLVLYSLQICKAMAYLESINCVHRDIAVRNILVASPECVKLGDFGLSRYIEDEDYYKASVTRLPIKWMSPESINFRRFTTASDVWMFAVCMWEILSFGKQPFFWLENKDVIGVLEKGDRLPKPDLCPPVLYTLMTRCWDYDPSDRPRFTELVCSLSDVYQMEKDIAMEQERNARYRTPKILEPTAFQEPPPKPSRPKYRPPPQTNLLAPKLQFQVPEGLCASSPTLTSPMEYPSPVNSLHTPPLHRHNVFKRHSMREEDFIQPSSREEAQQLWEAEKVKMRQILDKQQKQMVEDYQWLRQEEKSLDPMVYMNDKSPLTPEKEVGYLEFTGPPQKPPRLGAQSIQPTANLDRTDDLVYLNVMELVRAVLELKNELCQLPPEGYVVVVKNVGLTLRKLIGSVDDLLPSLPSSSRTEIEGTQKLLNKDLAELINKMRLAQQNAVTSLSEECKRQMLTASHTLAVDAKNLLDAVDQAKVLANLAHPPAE
Cav32 inh = Cav3.2 calcium influx blockers – cell-based, Fluo-4 calcium fluorescence, FDSS, MLSMR library, primary screen. Cav3.2-expressing cells; stronger effect = lower value. B-score at 10 µM. 100,000 compounds, 4% hits;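 active = single-dose well whose peak fluorescence ratio is a statistical outlier from its plate by either plate-standardised score or position-corrected B-score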
CYP2C19 inh = blockers of cytochrome P450 2C19 activity – biochemical, luminescence, ADME assay, primary screen. 96,000 compounds, 21% hits. CYP2C19 Supersomes, luciferin-H EGE luminescence, 30 min. inhibition, % at 5 µM. AID 778, 2007. P33261;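 active = CYP2C19 inhibition above a set limit at 5 µM in the primary screen, cut at about 50% in these data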
CYP2C19 activ = human CYP2C19 activators, primary screen, biochemical, luminescence; activation factor at 5 µM; 96,000 tested, under 10 active; AID 1025, 2008; recombinant CYP2C19, luciferin-H EGE luminescence; stronger effect = higher value; 0 = fully inhibited enzyme, 1 = untreated enzyme;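 active = activation factor of at least 2 at 5 µM in the primary screen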
CYP2C9 act = human CYP2C9 activators, primary screen, biochemical, luminescence. Cytochrome P450 2C9 (Homo sapiens), P11712. recombinant CYP2C9, luciferin-H conversion; stronger effect = higher value; factor 1 = untreated enzyme, 0 = blocked. activation factor at 5 µM. 96,000 compounds, 1.4% hits. AID 1024, 2008;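 active = activation factor of 2 or more for CYP2C9 at a 5 µM dose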
Of the large screens only hits and unclear results are named; the others gave an inactive call. Most compounds without a hit are left out; they make up all but 27% or so of the library.

COc1cc2c(cc1OC)C1=C(C#N)CCC(=O)N1CC2	none (no result: CYP2C9 inh, CYP2C19 inh, CYP2C19 activ, CYP2C9 act)
COc1ccc(-n2ncc3c(NCc4ccccn4)ncnc32)cc1	CYP2C9 inh 53, CYP2C19 inh 61
CC(=O)Nc1ccc(S(=O)(=O)Nc2nnc(C(C)C)s2)cc1	CYP2C9 inh 60.4
O=C(Nc1ccccc1)Nc1ccc(C(=O)N2CCOCC2)cc1	none
CCCCC(=O)Nc1ccc2oc(-c3ccncc3)nc2c1	CYP2C9 inh 63, CYP2C19 inh 58
O=C(/C=C/Nc1ccc(F)cc1)c1ccco1	none
CCOC(=O)C(=CN(CCc1ccccc1)CC(=O)OC)C(=O)OCC	none (no result: CYP2C9 inh, Pyk2 oligo antag, CYP2C19 inh, CYP2C19 activ, CYP2C9 act)
C/C(=N\NC(=O)c1cccc(Cl)c1)c1cccc(NC(=O)C(C)C)c1	none
CC(C)(C)Nc1nc(NC(C)(C)C)nc(-n2ccnc2)n1	CYP2C9 inh 62.8
CC(=O)n1cc(-c2ccncc2)c2ccccc21	CYP2C9 inh 79.4, CYP2C19 inh 79.9 (no result: Pyk2 oligo antag)
CCOC(=O)c1ccc(CC2S/C(=C(\C#N)C(C)=O)NC2=O)cc1 (centres undefined)	CYP2C9 inh 62
CCOC(=O)c1oc2nc(CC(C)C)c3c(c2c1N)CCC3	none
CCCCc1nc2n[nH]c(N)c2c2c1CCCC2	none
COc1ccc(-n2cnc3cc(NS(=O)(=O)c4ccc(C)cc4)ccc32)cc1	CYP2C9 inh 98, CYP2C19 inh 91
COC(=O)C1=C(C)NC(C)=C(C(=O)OC)C1c1ccc(N(C)C)cc1	CYP2C9 inh 70.4, CYP2C19 inh 83.8
CCCCCNc1c(C(=O)OCC)c(=O)[nH]c2ccccc12	none
CCN(CC)C(=O)c1sc(NC(=O)Cc2cccs2)c(C#N)c1C	none
Cc1noc(/C=C/c2ccco2)c1S(=O)(=O)N1CCC(C(=O)N(C)Cc2ccccc2)CC1	CYP2C9 inh 76.2
O=C(O)CCCCCNC(=O)Nc1ccc2c(c1)OCCO2	none
CCn1c(Cc2ccccc2)nnc1SCC(=O)Nc1ccc(N)cc1	none
CCOC(=O)c1c(N)sc2c(OC)c(Br)ccc12	CYP2C9 inh 63.2
CC(=O)Nc1ccc(SC[C@H](c2ccccc2)N2CCN(CCc3ccccc3)CCC2=O)cc1	none (no result: CYP2C9 inh, Pyk2 oligo antag, CYP2C19 inh, CYP2C19 activ, CYP2C9 act)
COC(=O)C1=C(CN2CCCc3ccccc32)NC(=O)NC1c1ccc(F)cc1 (centres undefined)	Cav32 inh -3.93, CYP2C19 inh 72.3
C=C(C)C(=O)Nc1cccc(C2=NOC3(C2)C[C@@H](C(N)=O)N(C(=O)CC(c2ccccc2)c2ccccc2)C3)c1 (some centres undefined)	none (no result: CYP2C9 inh, Pyk2 oligo antag, CYP2C19 inh, CYP2C19 activ, CYP2C9 act)
COc1cc(NC(=O)c2ccco2)c(OC)cc1NC(=O)CCC(=O)Nc1cc(C)cc(C)c1	CYP2C9 inh 66
CC1CCCC(C)N1C(=O)Cc1ccccc1 (centres undefined)	CYP2C19 inh 76
Cc1ccc(S(=O)(=O)NC(CC(=O)NC2CCCC2)c2ccco2)cc1 (centres undefined)	CYP2C19 inh 58
Cc1cc(NCCO)nc(N2CCOCC2)n1	none
CC1(C)CC(=O)C2=C(C1)N(Cc1ccco1)C(=O)C2(NC(=O)C1CCCCC1)C(F)(F)F (centres undefined)	CYP2C9 inh 51
CCOc1cc2[nH]c(=S)n(CCOC)c(=O)c2cc1OCC	none
COP1(=O)C=C[C@H](N(Cc2ccccc2)S(=O)(=O)c2ccccc2[N+](=O)[O-])[C@@H](C)O1 (some centres undefined)	none (no result: CYP2C9 inh, Pyk2 oligo antag, CYP2C19 inh, CYP2C19 activ, CYP2C9 act)
CC(=O)c1cccc(NC(=O)CN(c2ccccc2F)S(C)(=O)=O)c1	CYP2C19 inh 54
COc1nc(-c2ccccc2)cc(-c2ccc(OC)c(OC)c2)n1	CYP2C9 inh 79.8, CYP2C19 inh 75.8
CCCCN1CC[C@H]2C=CC[C@@H](C(=O)Nc3ccccc3)[C@H]2C1=O	none (no result: CYP2C9 inh, Pyk2 oligo antag, CYP2C19 inh, CYP2C19 activ, CYP2C9 act)
Cc1csc(NC(=O)CSCC(=O)Nc2ccccc2)n1	CYP2C9 inh 57
O=C(c1ccc(NS(=O)(=O)c2cccs2)cc1)N1CCCCC1	none (no result: CYP2C9 inh, CYP2C19 inh, CYP2C19 activ, CYP2C9 act)
CC1CCCCC1NC(=O)COC(=O)COc1ccc(Cl)cc1 (centres undefined)	none
S=C(NCCc1ccccc1)NC1CCCCCC1	none
COc1ccc2cc(C3(C)NC(=O)N(CC(=O)Nc4c(C)n(C)n(-c5ccccc5)c4=O)C3=O)ccc2c1 (centres undefined)	none (no result: CYP2C9 inh, Cav32 inh, CYP2C19 inh, CYP2C19 activ, CYP2C9 act)
CC(=O)c1ccccc1OCC(O)CN1CCN(C(c2ccccc2)c2ccccc2)CC1 (centres undefined)	Cav32 inh -7.09
CC(C)CCNC(=O)CN(Cc1ccc2c(c1)OCO2)C(=O)CCC(=O)Nc1ccccn1	none
O=S1(=O)C=CC(N2CCOCC2)C1 (centres undefined)	none
NC(=O)C1CCN(Cc2nc(-c3ccccc3)no2)CC1	none
O=C(c1cnc(N2CCN(c3ncccn3)CC2)c2ccccc12)N1CCN(c2ncccn2)CC1	CYP2C9 inh 64 (no result: Cav32 inh)
Clc1ccc2nc(CN3CCCCC3)cn2c1	none
Cc1nn(-c2ccccc2)c2c1C1(C(=O)N3c4c(cccc41)C(C)CC3(C)C)C(C#N)=C(N)O2 (centres undefined)	CYP2C9 inh 97, CYP2C19 inh 76
C=C(C)C(=O)Nc1cccc(C2=NOC3(C2)C[C@H](C(N)=O)N(C(=O)c2ccccc2C(=O)c2ccccc2)C3)c1 (some centres undefined)	none (no result: CYP2C9 inh, Pyk2 oligo antag, CYP2C19 inh, CYP2C19 activ, CYP2C9 act)
Cc1ccc(SCc2[nH]nc3c2C(c2cccnc2)C(C#N)=C(N)O3)cc1 (centres undefined)	CYP2C9 inh 77.5
COc1ccc2[nH]c(C)c(CCN3C(=O)C4C5C=CC(C5)C4C3=O)c2c1 (centres undefined)	CYP2C19 inh 93.7 (no result: Pyk2 oligo antag, Cav32 inh)
COc1cc(C2C(C#N)=C(N)N(c3cccnc3)C3=C2C(=O)CC(C)(C)C3)ccc1O (centres undefined)	none
Cc1ccc(S(=O)(=O)N2c3cc(C)ccc3OCC2C(C)(C)C)cc1 (centres undefined)	CYP2C9 inh 50
O=C(COc1ccccc1F)Nc1ccc(S(=O)(=O)NCc2ccco2)cc1	CYP2C9 inh 53.1
O=C(Nc1cccc(-c2cnc3ccccc3n2)c1)c1cccc(NC(=O)c2ccco2)c1	CYP2C9 inh 75, Pyk2 oligo antag -4.4, CYP2C19 inh 69
Cc1[nH]c2ccccc2c1C(c1ccccn1)N1CCC(C(N)=O)CC1 (centres undefined)	CYP2C19 inh 51
CN=CC1=C(O)CC(C)(C)CC1=O	none
CCOc1ccc(-n2c(SCC(=O)Nc3ccc4c(c3)OCO4)nc3ccccc3c2=O)cc1	CYP2C9 inh 62
Cc1cccc(-n2c(SCc3cc(=O)n4ccsc4n3)nc3ccccc32)c1	none (no result: CYP2C9 inh, Cav32 inh, CYP2C19 inh, CYP2C19 activ, CYP2C9 act)
CCOc1ccc(N(CC(=O)NC2CCCC2)C(=O)CCC(=O)Nc2ccccn2)cc1	none
COCCOC(=O)C(C#N)c1nc2ccccc2nc1N1CCCC1 (centres undefined)	CYP2C9 inh 79, CYP2C19 inh 85
CCCCn1c(SCC(=O)Nc2cccc(C)n2)nnc1-c1ccco1	CYP2C9 inh 96, CYP2C19 inh 87
C=CCn1c(SCc2cccc(C#N)c2)nnc1-c1ccccc1O	CYP2C19 inh 100 (no result: Pyk2 oligo antag)
COc1ccc2[nH]c(=O)c(CN(C(=O)C3CCCO3)c3ccc(C)cc3)cc2c1 (centres undefined)	none

High-throughput results from PubChem BioAssay.
